PubChem BioAssay AID651711 (Broad Institute, 2012)
The campaign covered roughly 350,000 compounds. About 180 (0.051%) were called active. The list comes from a sample in which actives are over-represented; it also holds similar structures and randomly drawn compounds. Values without a mark were called inactive.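 The calls were made as follows: active = mean replicate inhibition above about 25%, with every replicate also reaching it (limit read from the data, passing the limit was not always enough); inconclusive = only one of those two criteria met; inactive = neither criterion met.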

These compounds were tested against Protein disulfide-isomerase A6 (Homo sapiens) (UniProt Q15084) (assay: inhibitors of ERp5-driven insulin aggregation, primary screen, biochemical, turbidity, absorbance 650 nm, single point (AID 651711)). Conditions: 90 min, at 9.99 µM, active compounds read high.
Protein disulfide-isomerase A6 (Homo sapiens), sequence (Q15084 whole entry, looked up): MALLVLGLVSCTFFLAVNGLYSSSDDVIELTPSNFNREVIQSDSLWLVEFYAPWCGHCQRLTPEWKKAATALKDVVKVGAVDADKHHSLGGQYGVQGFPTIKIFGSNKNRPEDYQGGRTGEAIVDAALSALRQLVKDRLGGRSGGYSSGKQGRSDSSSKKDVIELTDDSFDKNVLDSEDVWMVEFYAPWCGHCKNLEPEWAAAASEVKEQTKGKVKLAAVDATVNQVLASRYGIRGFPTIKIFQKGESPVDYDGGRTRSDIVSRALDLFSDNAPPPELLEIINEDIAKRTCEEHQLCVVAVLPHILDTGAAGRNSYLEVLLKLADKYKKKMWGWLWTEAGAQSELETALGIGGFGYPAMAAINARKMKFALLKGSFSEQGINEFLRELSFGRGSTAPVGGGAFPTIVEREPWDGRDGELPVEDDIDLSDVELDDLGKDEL
`C[C@H]1CN([C@@H](C)CO)C(=O)Cc2cc(NS(=O)(=O)c3cccs3)ccc2O[C@@H]1CN(C)Cc1ccc(Oc2ccccc2)cc1` gave an inhibition of 0.293%. For `CCCN1C[C@H](C)[C@@H](OC)CN(C)C(=O)c2cc(NS(=O)(=O)CC)ccc2OC[C@H]1C`, the inhibition was -4.64%. `C[C@H](CO)N1C[C@H](C)[C@H](CN(C)CC2CCCCC2)Oc2ccc(NC(=O)CCN3CCOCC3)cc2CC1=O` showed an inhibition of 0.283%. Compound `CC(C)NC(=O)N[C@H]1CC[C@H](CC(=O)N2CCCCC2)O[C@@H]1CO` has an inhibition of 3.34%. `O=C(C[C@@H]1C[C@H]2c3cc(NC(=O)NC4CCCC4)ccc3O[C@H]2[C@@H](CO)O1)NC1CCCCC1` was tested, and the inhibition was 5.32%. For `C[C@H](CO)N1C[C@H](C)[C@H](CN(C)C(=O)CCC(F)(F)F)OCCCC[C@H](C)Oc2ccc(NS(=O)(=O)c3ccc(F)cc3)cc2C1=O`, the inhibition was 6.41%. For `CO[C@H]1CN(C)C(=O)c2ccc(NC(=O)CC(F)(F)F)cc2OC[C@H](C)N(C(=O)C2CC2)C[C@H]1C`, the inhibition was 3.96%. `CC=Cc1ccc2n(c1=O)C[C@H]1[C@H](CO)[C@@H](C(=O)NCC3CC3)N(Cc3nccs3)[C@@H]21` (mixture of isomers) showed an inhibition of -2.63%. With `O=C1CN(Cc2ccc(F)cc2)C[C@H]2[C@@H](c3ccc(Br)cc3)[C@H](CO)N12` the inhibition was 4.49%. `Cc1nc(NC(=O)C(C)(C)C)sc1[N+](=O)[O-]` showed an inhibition of 0.0535%. For `CC(C)NC(=O)Nc1ccc2c(c1)C(=O)N([C@H](C)CO)C[C@@H](C)[C@@H](CN(C)Cc1ccncc1)O2`, the inhibition was -5.48%. `COc1cccc(-c2cnc3c(c2)C(=O)N([C@@H](C)CO)C[C@H](C)[C@H](CN(C)C(C)=O)O3)c1` showed an inhibition of 1.61%. With `N#C[C@@H]1[C@H](c2ccccc2-c2ccc(F)cc2)[C@@H](CO)N1c1ncc(-c2ccccc2)s1` the inhibition was 3.09%. Work on `CC(=O)c1c(C)[nH]c(C(=O)COC(=O)c2cccs2)c1C` yielded an inhibition of 14.1%. Compound `CO[C@H](CN(C)C(=O)c1ccc2c(c1)OCO2)[C@H](C)CN([C@@H](C)CO)S(=O)(=O)c1ccc(Cl)cc1` has an inhibition of 3%. `CO[C@H]1CN(C)C(=O)c2cc(NS(=O)(=O)c3ccccc3)ccc2OC[C@@H](C)N(Cc2nccs2)C[C@@H]1C` was tested, and the inhibition was 1%. `COc1ccc2c3c([nH]c2c1)[C@@H](CO)N(Cc1cc(F)ccc1F)CC31CN(C(=O)C2CCC2)C1` gave an inhibition of 0.016%.
